Data taken from ChEMBL document CHEMBL1157539, “Thousands of chemical starting points for antimalarial lead identification” (Nature, 2010).

Tests used:
Format in all cases: functional
Plasmodium falciparum [1] = assay: GSK_TCMDC: Inhibition of Plasmodium falciparum 3D7 in whole red blood cells, using parasite LDH activity as an index of growth. Test compounds present at 2uM
Plasmodium falciparum [2] = assay: GSK_TCMDC: Inhibition of Plasmodium falciparum Dd2 in whole red blood cells, using parasite LDH activity as an index of growth. Test compounds present at 2uM
HepG2 = assay: GSK_TCMDC: Percent inhibition of human HepG2 cell line. Test compounds present at 10uM.

SMILES	Inhibition (Plasmodium falciparum [1]) [%]	Inhibition (Plasmodium falciparum [2]) [%]	Inhibition (HepG2) [%]
Cl.NOCCCCOc1ccccc1	99	2	12
Cl.ON=C1CCc2cc(-c3[nH]c(-c4cccc(OCCNCc5ccc(F)cc5)c4)nc3-c3ccncc3)ccc21	89	69	76
O=C(Nc1cccc(-c2csc(-c3nc4ccccc4[nH]3)c2)c1)c1ccncc1	100	61	64
CCCCN(CCCC)CCNC(=O)c1ccc(-c2nc3cc(Cl)ccc3[nH]2)c(OCC)c1	100	80	0
CCN(CC)CCOc1ccc(NC(=O)c2oc3ccccc3c2C=Cc2ccccc2)cc1.O=C(O)/C=C/C(=O)O	98	54	51
COc1cc(NC(=O)c2ccc(-c3ccc(C(C)=O)cc3)s2)ccc1OCCN1CCCC1	100	63	31
O=C(/C=C/c1ccc(Cl)cc1)NCCCCCN1CCC(c2c[nH]c3ccccc23)CC1	99	15	42
CCN(CC)CCNc1ccnc2[nH]c3ccc(Cl)cc3c12	100	92	3
O=C(O)C(F)(F)F.c1cc(CNCC2CCCO2)cc(-c2cccc(-c3nc4ccccc4[nH]3)c2)c1 (centres undefined)	100	7	15
Cc1ccc(NC(=O)NCCCCCN2CCC(c3c[nH]c4ccccc34)CC2)cc1I	94	5	96
CCC1CN2CCc3c([nH]c4ccccc34)C2CC1CC1=NCCc2c1[nH]c1ccccc21.Cl (centres undefined)	100	47	20
Br.CCSc1ccccc1CON1C(=N)N=C(N)NC1(C)C	96	10	62
CCCCCCN(CCCCCC)CC(O)c1cc(-c2ccc(Cl)cc2)nc2c(C)cc(C)cc12 (centres undefined)	98	98	27
O=C(N[C@H]1CCN(Cc2ccc(OCCN3CCNCC3)c3ccccc23)C1)c1ccc(Cl)c(Cl)c1.O=C(O)C(F)(F)F	100	99	53
CCCn1c(Sc2ccc(C#N)c([N+](=O)[O-])c2)nnc1-c1cc(OC)cc(OC)c1	98	79	24
COc1ccc(N2CCN(CCCNC(=O)c3ccc(NC(=O)c4cc(Cl)cc(Cl)c4)cc3)CC2)c(OC)c1	100	79	21
Cc1cccc2nc(-c3ccc(-c4ccc(CN5CCN(CCO)CC5)cc4)s3)[nH]c12.O=C(O)C(F)(F)F	92	47	34

SMILES	Inhibition (Plasmodium falciparum [1]) [%]	Inhibition (Plasmodium falciparum [2]) [%]	Inhibition (HepG2) [%]
CN(C)C(CNC(=O)c1cc(-c2ccncc2)c(-c2ccc(Cl)c(O)c2)o1)c1ccccc1.O=C(O)C(F)(F)F (centres undefined)	91	28	28
COc1cc(CS(C)(=O)=O)ccc1Nc1nccc(-c2c(-c3cccc(NC(=O)c4c(F)cccc4F)c3)nn3ccccc23)n1	92	71	46
CC(C)CNCc1cccc(-c2cccc(CN(CCCN3CCN(C)CC3)C(=O)Nc3ccccc3)c2)c1.O=C(O)C(F)(F)F	95	76	25
O=C(O)C(F)(F)F.O=C1CCCN1CCCNCc1cccc(-c2ccc(-c3nc4cc(C(F)(F)F)ccc4[nH]3)s2)c1	100	99	19
CCc1cc(=O)[nH]c(-n2nc(C)cc2NC(=O)CC(c2ccccc2)c2ccccc2)n1	92	75	37
Cc1cccc2nc(-c3ccc(-c4cccc(C(=O)NCCN5CCCC5)c4)s3)[nH]c12	94	2	22
C=CCCCNCC(NCCCNc1cc(=O)c2ccccc2[nH]1)c1cc(Br)cc(Br)c1 (centres undefined)	94	19	0
COc1cc(CCCOc2c(N)nc(N)nc2N)cc(OC)c1OC	88	0	8
c1ccc(Oc2ccc(Nc3nc(NCCc4c[nH]cn4)nc(NC4CCCC4)n3)cc2)cc1	97	23	0
CN(C)c1ccc(CN2CCC(NC(=O)c3ccc(-c4cccc(C(F)(F)F)c4)s3)CC2)cc1.O=C(O)C(F)(F)F	97	40	90
O=C(NCc1cc2c(cc1Cl)OCO2)c1ccc(CNC2CCN(Cc3ccccc3)CC2)cc1.O=C(O)C(F)(F)F	100	47	11
COc1cccc(-c2cc(C(=O)Nc3ccc4[nH]c(-c5ccccc5)nc4c3)[nH]n2)c1.O=C(O)C(F)(F)F	100	65	68
CCCCCN1C(=O)C(c2ccccc2)(c2ccccc2)N=C1N	97	68	18
COc1cc(NC(=O)/C=C/c2ccccc2OC(F)(F)F)cc(OCCN2CCCCC2)c1.O=C(O)C(=O)O	96	6	25
Cl.OCCNc1nc(Nc2ccc(Cl)cc2)nc2ccccc12	100	99	30
COCCN1CCN(Cc2cccc(-c3ccc(-c4nc5ccccc5[nH]4)cc3)c2)CC1.O=C(O)C(F)(F)F	100	50	9
